19 molecules from ChEMBL document CHEMBL4513152, “CO-ADD screening of Yantai University (China) compounds” can be followed below.

The subject of test [1] is Klebsiella pneumoniae. To be noted: Concentration 32 ug.mL-1; ASSAY_TEST Inhibition of Bacterial Growth; detection method Absorption (OD600); MEDIA CAMHB; plate type 384well; NBS; CORNING #3640; time 18 hr.
Test [2] concerns Candida albicans. To be noted: 32 ug/mL.
Test [3] concerns Cryptococcus neoformans. To be noted: Concentration 32 ug.mL-1; ASSAY_TEST Inhibition of Fungal Growth; detection method Resazurin; Absorption (OD600-OD570); plate type 384well; NBS; CORNING #3640.

Measured potencies and affinities stand elsewhere.

In the case of `CC(=O)O[C@H]1C[C@@]2(C)C(C[C@@H](O)C3[C@@]4(C)CC[C@@H](OC(=O)CCCCCO[N+](=O)[O-])[C@@H](C)C4CC[C@@]32C)/C1=C(\CCC=C(C)C)C(=O)OCc1ccccc1` (some centres not stated), the values for the Inhibition in test [1], in test [2] and in test [3] were -0.98%, -2.51% and -81.56%, respectively.

As for `CC(=O)O[C@H]1C[C@@]2(C)C(C[C@@H](O)C3[C@@]4(C)CC[C@@H](OC(=O)CCC(=O)O)[C@@H](C)C4CC[C@@]32C)/C1=C(\CCC=C(C)C)C(=O)OCc1ccccc1` (some centres not stated), the results for the Inhibition in test [1], in test [2] and in test [3] were 31.46%, -1.56% and -100.19%, respectively.

Turning to `CC(=O)O[C@H]1C[C@@]2(C)C(C[C@@H](O)C3[C@@]4(C)CC[C@@H](OC(=O)c5ccccc5C(=O)Oc5ccc(CCO[N+](=O)[O-])cc5)[C@@H](C)C4CC[C@@]32C)/C1=C(\CCC=C(C)C)C(=O)OCc1ccccc1` (some centres not stated), the results for the Inhibition in test [1], in test [2] and in test [3] were 0.97%, -5.71% and -72.43%, respectively.

With `CC(=O)O[C@H]1C[C@@]2(C)C(C[C@@H](O)C3[C@@]4(C)CC[C@@H](O)[C@@H](C)C4CC[C@@]32C)/C1=C(\CCC=C(C)C)C(=O)OCc1ccccc1` (some centres not stated), the Inhibition in test [1] was 15.54%; in test [2] it was -0.49%; in test [3], -62.82%.

On to `CC(=O)O[C@H]1C[C@@]2(C)C(C[C@@H](O)C3[C@@]4(C)CC[C@@H](OC(=O)C(N)C(C)C)[C@@H](C)C4CC[C@@]32C)/C1=C(\CCC=C(C)C)C(=O)OCc1ccccc1` (some centres not stated), for which the Inhibition in test [1] is 18.28%; in test [2], 14.4%; in test [3], 88.23%.

As to `CC(=O)O[C@H]1C[C@@]2(C)C(C[C@@H](O)C3[C@@]4(C)CC[C@@H](O)[C@@H](C)C4CC[C@@]32C)/C1=C(\CCC=C(C)C)C(=O)On1nnc2ccccc21` (some centres not stated), the Inhibition in test [1] is -4.91%; in test [2], 3.88%; in test [3], -40.31%.

With `CC(=O)O[C@H]1C[C@@]2(C)C(C[C@@H](O)C3[C@@]4(C)CC[C@@H](O)[C@@H](C)C4CC[C@@]32C)/C1=C(\CCC=C(C)C)C(=O)Oc1ccc(CCO[N+](=O)[O-])cc1` (some centres not stated), the Inhibition was 24.64% in test [1], 7.08% in test [2] and -126.19% in test [3].

As for `CC(=O)O[C@H]1C[C@@]2(C)C(C[C@@H](O)C3[C@@]4(C)CC[C@@H](OC(=O)c5ccccc5C(=O)OCCc5ccc(OCCO[N+](=O)[O-])cc5)[C@@H](C)C4CC[C@@]32C)/C1=C(\CCC=C(C)C)C(=O)OCc1ccccc1` (some centres not stated), the Inhibition in test [1] is 4.99%; in test [2], -0.23%; in test [3], -57.39%.

Take `CC(=O)O[C@H]1C[C@@]2(C)C(C[C@@H](O)C3[C@@]4(C)CC[C@@H](OC(=O)CCC(=O)Oc5ccc(CCO[N+](=O)[O-])cc5)[C@@H](C)C4CC[C@@]32C)/C1=C(\CCC=C(C)C)C(=O)OCc1ccccc1` (some centres not stated): the figures for the Inhibition in test [1], in test [2] and in test [3] were -3.54%, -8.49% and -78.97%, respectively.

For `CC(=O)O[C@H]1C[C@@]2(C)C(C[C@@H](O)C3[C@@]4(C)CC[C@@H](OC(=O)C(C)N)[C@@H](C)C4CC[C@@]32C)/C1=C(\CCC=C(C)C)C(=O)OCc1ccccc1` (some centres not stated), the figures for the Inhibition in test [1], in test [2] and in test [3] were 8.77%, 16.1% and 90.52%, respectively.

As to `CC(=O)O[C@H]1C[C@@]2(C)C(C[C@@H](O)C3[C@@]4(C)CC[C@@H](OC(=O)c5ccccc5C(=O)Nc5cccc(N)c5)[C@@H](C)C4CC[C@@]32C)/C1=C(\CCC=C(C)C)C(=O)OCc1ccccc1` (some centres not stated), the Inhibition in test [1] was 1.34%; in test [2], 1.55%; in test [3] it was -66.02%.

Turning to `CC(=O)O[C@H]1C[C@@]2(C)C(CC(=O)C3[C@@]4(C)CCC(=O)[C@@H](C)C4CC[C@@]32C)/C1=C(\CCC=C(C)C)C(=O)OCc1ccccc1` (some centres not stated), the results for the Inhibition in test [1], in test [2] and in test [3] were 19.97%, 6.47% and -73.01%, respectively.

Take `CC(=O)O[C@H]1C[C@@]2(C)C(CC(=O)C3[C@@]4(C)CC[C@@H](OC(=O)CCCCCO[N+](=O)[O-])[C@@H](C)C4CC[C@@]32C)/C1=C(\CCC=C(C)C)C(=O)OCc1ccccc1` (some centres not stated): the Inhibition in test [1] was 8.79%; in test [2], -2.93%; in test [3], -87.68%.

For the molecule `CC(=O)O[C@H]1C[C@@]2(C)C(C[C@@H](O)C3[C@@]4(C)CC[C@@H](OC(=O)CO[N+](=O)[O-])[C@@H](C)C4CC[C@@]32C)/C1=C(\CCC=C(C)C)C(=O)OCc1ccccc1` (some centres not stated), the Inhibition is 17.67% in test [1], 0.87% in test [2] and -43.62% in test [3].

For the molecule `CC(=O)O[C@H]1C[C@@]2(C)C(C[C@@H](O)C3[C@@]4(C)CC[C@@H](OC(=O)CCC(=O)OCCc5ccc(OCCO[N+](=O)[O-])cc5)[C@@H](C)C4CC[C@@]32C)/C1=C(\CCC=C(C)C)C(=O)OCc1ccccc1` (some centres not stated), the Inhibition is 3.49% in test [1], -4.49% in test [2] and -89.71% in test [3].

Turning to `CC(=O)O[C@H]1C[C@@]2(C)C(C[C@@H](O)C3[C@@]4(C)CC[C@@H](OC(=O)c5ccccc5C(=O)Nc5ccc(N)cc5)[C@@H](C)C4CC[C@@]32C)/C1=C(\CCC=C(C)C)C(=O)OCc1ccccc1` (some centres not stated), the Inhibition in test [1] is 5.38%; in test [2] it was 25%; in test [3] it was -105.92%.

As for `CC(=O)O[C@H]1C[C@@]2(C)C(C[C@@H](O)C3[C@@]4(C)CC[C@@H](OC(=O)C(N)CC(C)C)[C@@H](C)C4CC[C@@]32C)/C1=C(\CCC=C(C)C)C(=O)OCc1ccccc1` (some centres not stated), the Inhibition in test [1] is 5.15%; in test [2], 2.67%; in test [3], -45.25%.

In the case of `CC(=O)O[C@H]1C[C@@]2(C)C(C[C@@H](O)C3[C@@]4(C)CC[C@@H](OC(=O)CCCCO[N+](=O)[O-])[C@@H](C)C4CC[C@@]32C)/C1=C(\CCC=C(C)C)C(=O)OCc1ccccc1` (some centres not stated), the Inhibition in test [1] was 6.42%; in test [2], -3.76%; in test [3], -91.73%.

With `CC(=O)O[C@H]1C[C@@]2(C)C(CC(=O)C3[C@@]4(C)CC[C@@H](OC(=O)CCCCO[N+](=O)[O-])[C@@H](C)C4CC[C@@]32C)/C1=C(\CCC=C(C)C)C(=O)OCc1ccccc1` (some centres not stated), the Inhibition in test [1] was 10.79%; in test [2], -1.47%; in test [3], -85.18%.
